Mtb hypoxia inh = inhibitors of hypoxia-regulated fluorescent reporter in Mycobacterium tuberculosis; M. tuberculosis hypoxia-regulated fluorescent reporter, fluorescence; fluorescence inhibition, % (concentration not given with the values); actives 0.1% (n = 300,000); in the data active means fluorescence inhibition mostly above about 23%, no sharp cut-off; inactive means mostly below about 17%
GDH-TPI counter = GDH-TPI coupled enzyme inhibition counter-screen; AID 588335; inhibition, % at 4.8 µM; actives 1.2% (n = 360,000); GDH-TPI coupled enzyme counterscreen, NADH absorbance; in the data active means inhibition above about 30%;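 further: 0% = DMSO wells and 100% = wells lacking the enzyme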
FadD28 binding = inhibitors of Mycobacterium tuberculosis FadD28 bisubstrate binding; FadD28 bisubstrate probe binding, fluorescence polarization; inhibition, % at 12.5 µM; actives 0.22% (n = 360,000); in the data active means inhibition above about 8.5%, passing the limit was not always enough
UGM FP inh = Mtb UDP-galactopyranose mutase inhibition | P9WIQ1 | purified UGM, fluorescence polarization probe displacement | inhibition, % at 10 µM | actives 0.06% (n = 320,000) | AID 504406; in the data active means inhibition above about 10%, passing the limit was not always enough
Mtb FBA inh = Mtb fructose-bisphosphate aldolase inhibition. P9WQA3. actives 2.3% (n = 360,000). purified M. tuberculosis FBA, fluorescence read-out. inhibition, % at 1 µM; in the data active means inhibition above about 27%;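 further: 0% = vehicle and 100% = reference inhibitor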
Target sequence (P9WQA3 whole entry, looked up): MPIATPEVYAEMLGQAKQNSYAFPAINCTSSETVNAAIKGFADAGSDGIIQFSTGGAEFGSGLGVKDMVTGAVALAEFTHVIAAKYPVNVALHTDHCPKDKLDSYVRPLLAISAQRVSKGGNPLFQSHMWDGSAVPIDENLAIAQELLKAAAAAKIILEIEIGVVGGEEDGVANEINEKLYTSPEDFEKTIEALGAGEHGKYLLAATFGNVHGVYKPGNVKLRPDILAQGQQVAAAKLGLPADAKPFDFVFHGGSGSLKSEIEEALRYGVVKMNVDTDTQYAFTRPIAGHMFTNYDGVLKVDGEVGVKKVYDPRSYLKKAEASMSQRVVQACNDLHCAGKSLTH
Rv3671c protease = inhibitors of M. tuberculosis serine protease Rv3671c | actives 0.048% (n = 320,000) | inhibition, % at 5.96 µM | P9WHR9; in the data active means inhibition above about 38%;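 further: extracellular domain of Rv3671c used as enzyme; 0% = enzyme with DMSO and 100% = no enzyme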
Target sequence (P9WHR9 whole entry, looked up, the tested form may be a part): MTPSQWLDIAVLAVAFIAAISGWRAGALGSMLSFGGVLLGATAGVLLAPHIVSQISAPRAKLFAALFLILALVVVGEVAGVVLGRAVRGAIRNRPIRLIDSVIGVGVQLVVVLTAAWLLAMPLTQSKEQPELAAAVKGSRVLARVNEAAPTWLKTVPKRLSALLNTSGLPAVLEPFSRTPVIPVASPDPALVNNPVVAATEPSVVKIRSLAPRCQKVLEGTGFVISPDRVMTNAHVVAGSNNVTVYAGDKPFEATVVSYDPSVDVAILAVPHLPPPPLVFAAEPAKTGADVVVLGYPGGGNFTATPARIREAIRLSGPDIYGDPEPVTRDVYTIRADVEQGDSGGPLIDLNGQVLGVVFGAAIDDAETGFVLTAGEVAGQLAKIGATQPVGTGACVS
* marks the source's active call; other numbers are inactive results; x = no result given; + = active, no number; ! = not confirmed by another sample. The list is not random: actives were taken first. Their share in the collection is about 3.5%.

SMILES | Mtb hypoxia inh | GDH-TPI counter | FadD28 binding | UGM FP inh | Mtb FBA inh | Rv3671c protease
Nc1nc(-c2ccc(Cl)cc2)cc(C(F)(F)F)n1 | 2.5 | -5.4 | -4.1 | 0.3 | 3.2 | -5.3
COCCCNC(=O)c1c(N)n(-c2cccc(S(N)(=O)=O)c2)c2nc3ccccc3nc12 | -6.2 | 1.9 | -3.1 | -0.4 | 138.3* | 3.8
CN(C)C=Nc1ncc2c3ccccc3n(CCN(C)C)c2c1C#N | 5.5 | 32.8* | -1.3 | 3.5 | 7.0 | -16.8
COc1cc(/C=C2\NC(=S)N(C)C2=O)ccc1O | 6.0 | 12.4 | -3.0 | -2.0 | -17.4 | -23.4
CCCCOc1ncnc2c1[nH]c1ccc(OCC)cc12 | 0.0 | 8.6 | -3.1 | -2.2 | 7.7 | 3.4
Cc1ccc(C2C=C(c3ccccc3)Nc3nc(N4C(=O)CCC4=O)nn32)cc1 (stereo not given) | 3.6 | 8.8 | 0.7 | x | 22.0 | x
O=C(/C=C/c1ccco1)NC(=S)NNC(=O)c1ccco1 | 2.9 | 43.4* | 0.8 | 2.4 | 1.0 | 0.4
Clc1cnc(NN=Cc2ccncc2)c(Cl)c1 | 8.7 | x | x | x | x | x
O=C1c2ccccc2C(=O)c2c1cccc2N1CCCC1 | 6.9 | 13.9 | 1.8 | 1.2 | -1.7 | -36.4
CCOCCCn1c(=NC(=O)c2cccnc2)c(C(=O)OCC)cc2c(=O)n3ccccc3nc21 | 7.0 | 12.1 | -3.0 | 3.4 | 145.1* | -0.6
CC1CCCCN1C(=O)COc1ccc2ccc(=O)oc2c1 (stereo not given) | 20.0 | 5.4 | -1.3 | -1.7 | 26.0 | 2.6
Cc1nc2scc(C)n2c(=O)c1S(=O)(=O)N1CCN(c2ccccc2)CC1 | 1.3 | 20.8 | -0.5 | -0.6 | -0.4 | 4.5
CCOc1c2ccc(C(=O)NCc3ccc(OC(F)(F)F)cc3)cc2nn1CC | 0.0 | 3.6 | -3.1 | -2.8 | 24.3 | 5.2
Nc1ccc(C(=O)O)c(O)c1 | x | 3.4 | 15.6*! | -2.6 | -4.3 | 5.9
NC1=NC(=O)/C(=C\c2cccs2)S1 | x | 48.3* | -2.9 | 1.8 | -9.3 | 2.7
COC(=O)c1ccc(C=NNC(=S)NCCN2CCOCC2)cc1 | 2.1 | x | x | x | x | x
O=c1cc(-c2ccc(O)cc2)oc2c(C3OC(CO)C(O)C(O)C3O)c(O)cc(O)c12 (stereo not given) | 1.6 | x | x | x | x | x
NS(=O)(=O)c1ccc2nc(NC(=O)c3ccc(Br)o3)sc2c1 | 6.8 | 24.2 | -2.6 | -1.5 | 9.8 | -7.3
COC(=O)c1ccc(-c2ccc(/C=N/NC(=O)Cc3nnc(N)s3)o2)cc1 | x | 36.6* | -4.0 | 1.3 | 27.6* | 3.0
O=C(CCSc1nnc(-c2ccccc2)o1)N1CCOCC1 | 40.4* | 3.7 | -1.2 | 0.2 | 4.6 | -6.6
Cc1c(NC(=O)c2cc3c(s2)-c2ccccc2OC3)cccc1[N+](=O)[O-] | 10.6 | 35.8* | -0.3 | -2.9 | 0.0 | -7.0
Cn1cncc1C#Cc1ccc2cc(CCCO)oc(=O)c2c1 | 9.4 | 33.6* | -1.2 | 0.4 | 47.0* | 9.8
COc1ccc(N(C)C(=O)c2cc3c(s2)-c2ccccc2OC3)c(OC)c1 | x | 29.7 | -3.1 | -1.8 | 4.2 | -22.0
O=c1ccc2cc(O[C@@H]3O[C@H](CO)[C@@H](O)[C@H](O)[C@H]3O)c(O)cc2o1 | x | 18.1 | -2.9 | x | + | x
CCN(CC)c1ccc(NC2CC(=O)N(CCc3ccc(OC)cc3)C2=O)cc1 (stereo not given) | 6.7 | -2.4 | 8.7* | -1.6 | 2.3 | 1.0
SMILES | Mtb hypoxia inh | GDH-TPI counter | FadD28 binding | UGM FP inh | Mtb FBA inh | Rv3671c protease
COc1ccc(-c2nc(C#N)c(N3CCC(C(N)=O)CC3)o2)cc1OC | 11.4 | 20.6 | 0.1 | -0.5 | + | 2.5
O=c1[nH]ncc(N/N=C\c2cccs2)c1Cl | x | 35.9* | -2.1 | 0.2 | -4.2 | -2.6
COc1ccc(CC(=O)ON=C(N)c2ccc(Br)cc2)cc1OC | -2.3 | x | x | x | x | x
Cc1cc(C)nc(NS(=O)(=O)c2ccc(N/C=C\C(=O)c3ccc(Cl)cc3)cc2)n1 | 16.9 | 31.5* | 1.9 | -1.5 | 3.1 | -9.2
CN(C)c1ccc(/C=C(/NC(=O)c2ccccc2)C(=O)NCCCn2ccnc2)cc1 | 2.0 | 32.8* | 1.0 | -2.9 | -3.8 | -12.8
CCOC(=O)CN1C(=O)S/C(=C\c2ccc(-c3cccc(C(=O)O)c3C)o2)C1=O | 14.3 | 0.0 | -3.2 | 1.4 | -2.5 | 1.9
O=C1C=C(c2ccc(Cl)c(C(F)(F)F)c2)CC(c2ccc3c(c2)OCO3)C1 (stereo not given) | 3.0 | x | x | x | x | x
O=c1cccccc1NN=C1CCCCC1 | 0.6 | 10.2 | 0.5 | 2.9 | -3.6 | -0.9
CNC(=O)C12CCC(C)(c3nc4cc(C)c(C)cc4nc31)C2(C)C (stereo not given) | 4.5 | 15.6 | -2.6 | -0.2 | 2.8 | -0.8
Nc1nnc(CC(=O)N/N=C\c2ccc(-c3cccc(Cl)c3)o2)s1 | x | 33.1* | -11.0 | 1.0 | -2.6 | 7.5
CCC1NC(C(=O)O)Cc2c1[nH]c1ccccc21 (stereo not given) | x | 10.8 | -1.1 | 4.6 | 47.2* | -8.0
O=C(Nc1cccc(-c2cn3cccnc3n2)c1)c1ccc2c(c1)OCO2 | -0.6 | 16.9 | -5.5 | -1.0 | 133.8* | -7.8
O=C1NC(=S)SC1=Cc1ccccc1Cl | 10.9 | 41.7* | -9.3 | x | 1.7 | x
Cc1cc(C)n2cc(CSc3ccccn3)nc2n1 | 14.8 | -3.9 | 1.0 | 2.4 | 10.4 | 1.9
CC(CC(=O)Nc1ccc2c(c1)c(=O)n(C)n2Cc1cccc(C(F)(F)F)c1)C(F)(F)F (stereo not given) | x | 4.9 | -4.7 | x | 125.5* | x
Cc1ccc(C2CC(c3ccccc3C)n3nc(N)nc3N2)cc1 (stereo not given) | x | -8.9 | -1.7 | -1.3 | 3.3 | 7.7
CC1NC(=O)C(CCC(N)=O)NC(=O)c2cc([N+](=O)[O-])cc(I)c2NCCC(C(N)=O)NC1=O (stereo not given) | 8.2 | x | x | x | x | x
CC1CCC2C(=O)N3C(CCC(C)C3c3ccc(Br)cc3)C(=O)N2C1c1ccc(Br)cc1 (stereo not given) | 5.3 | x | x | x | x | x
CN(C)c1ccc(/C=C2\C(=O)NC(=O)N(CCc3ccc(F)cc3)C2=O)cc1 | 6.4 | 46.9* | 24.6* | -1.2 | 0.7 | -30.9
NS(=O)(=O)c1ccc(N2N=C(c3ccccc3)CC2c2cccc(Br)c2)cc1 (stereo not given) | -11.5 | 27.1 | -1.5 | x | + | x
CC1CN(C(C)CO)C(=O)c2cccc(NS(=O)(=O)c3ccccc3)c2OC1CN(C)C (stereo not given) | 20.8 | x | x | x | x | x
O=Cc1ccc(-c2ccc(C(=O)O)cc2)o1 | 2.8 | 42.0* | 2.0 | -1.9 | 8.5 | -1.1
Cc1ccc2nc(-c3ccc(NC(=O)C(C)Sc4nncs4)cc3)sc2c1 (stereo not given) | 3.0 | 33.8* | 1.5 | 2.7 | 14.8 | -41.0
CC(=NNc1cccc(C(=O)O)c1)c1ccc2c(c1)Nc1ccccc1S2 | 13.3 | x | x | x | x | x
Cc1cccc(/C=N\Nc2cn[nH]c(=O)c2Cl)c1 | x | 43.7* | -5.9 | 2.9 | -2.9 | -5.4
SMILES | Mtb hypoxia inh | GDH-TPI counter | FadD28 binding | UGM FP inh | Mtb FBA inh | Rv3671c protease
CCN1C(=O)/C(=C2\C=Cc3ccccc3N2CC)SC1=S | 37.4* | 7.4 | -2.7 | 3.0 | 0.0 | -5.3
COC(=O)C(Cc1ccccc1)NC(=O)C1CC1C(NC(=O)OCc1ccccc1)c1ccccc1 (stereo not given) | -0.3 | x | x | x | x | x
CC(C)=CCCC1=CCC(C(C)=NNC(N)=O)CC1 (stereo not given) | 7.9 | x | x | x | x | x
CCOc1cc(C(=O)N2CCN(c3ccc(C(C)=O)cc3)CC2)cc(OCC)c1OCC | x | 31.2* | -1.4 | -3.1 | 1.3 | -1.3
CC(=O)Nc1ccc(/C=N/NC(=S)NC(C)C)cc1 | x | 40.4* | -0.4 | -0.2 | -1.8 | 1.4
Cc1ccc(NC(=O)CN2C(=O)S/C(=C\c3ccc(-c4cccc(C(=O)O)c4C)o3)C2=O)cc1C | 6.6 | 13.6 | 11.5* | x | -0.3 | x

From PubChem
